Reference: PubChem BioAssay (NCATS)
Inconclusive results are not listed. Entries that show only a call come without a potency. A number with no mark means an inactive call. Activity calls are given as the source filed them. Calls follow the shape of the dose curve; as a rule, active = well fitted inhibition curve with a large enough effect; inconclusive = small, poorly fitted or top-dose-only effect; inactive = no such curve, though single readings can be large or run the other way.

The compounds below were run on Zika virus NS2B-NS3 protease (unlinked complex) (assay: Primary screen GU Rhodamine qHTS for Zika virus inhibitors: Unlinked NS2B-NS3 protease assay (AID 1347159; also: nearly all actives have a fitted effect of over 60% in size)). Conditions: Recombinant ZIKV NS2B-NS3 protease, Rhodamine110 substrate fluorescence; series mostly up to 107 µM.
In short: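 Noncovalent NS2B hydrophilic domain/NS3 protease complex (25 nM final) in 10 mM Tris-HCl pH 8.0, 0.01% Tween 20, preincubated 15 min with compounds (up to 114 microM), then 1.5 microM Rhodamine110 substrate. Fluorescence change over 15 min fitted to 4-parameter Hill.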
Potency is read from the fitted curve at half-maximal effect.

SMILES	Potency	activity change, negative = inhibition
C[C@@H]1O[C@@H](OC[C@H]2O[C@@H](OCC3CCC4CC3C4(C)C)[C@H](O)[C@@H](O)[C@@H]2O)[C@H](O)[C@H](O)[C@H]1O (stereo partly specified)	inactive	
C[C@]12CCC(=O)C=C1[C@@H](O)C[C@@H]1[C@@H]2[C@@H](O)C[C@@]2(C)[C@H]1CC[C@]2(O)C(=O)CO	inactive	
O=C(/C=C/c1ccc(O)cc1)OC[C@]12O[C@H]1[C@@H](O)[C@@H]1C=CO[C@@H](O[C@@H]3O[C@H](CO)[C@@H](O)[C@H](O)[C@H]3O)[C@@H]12	inactive	
CC1=CC(=O)OC(C)(CC(C)(O)C(=O)O)C1 (stereo unspecified)	inactive	
CC(C)Nc1cc(-c2c[nH]c(C(=O)N[C@H](CO)c3cccc(Cl)c3)c2)c(Cl)cn1	44.7 µM (active)	
O=C(O[C@@H]1O[C@H](CO)[C@@H](O)[C@H](O)[C@H]1O)c1c(O)cc(O)cc1/C=C/c1ccccc1	inactive	
CC(C)=CCc1ccc(Oc2c(O)cc(C)cc2CO)c(C(=O)O)c1O	6.31 µM (active)	
CCCCN(CCCC)C(=O)CN1C[C@H](c2ccc3c(c2)OCO3)[C@@H](C(=O)O)[C@@H]1c1ccc(OC)cc1	28.2 µM (active)	
CC1(C)CCCC2(C)C1C(O)C=C(CO)C2(O)C(=O)O (stereo unspecified)	inactive	
CC1OC(OC2C(O)C(C(=O)O)OC(OC3CCC4(C)C(CCC5(C)C4C=CC4=C6CC(C)(C)CC(O)C6(C)CCC45C)C3(C)C)C2OC2OCC(O)C(O)C2O)C(O)C(O)C1O (stereo unspecified)	3.55 µM (active)	
C=C1CCC2C(C)(COC3OC(COC(=O)CC(=O)O)C(O)C(O)C3O)CCCC2(C)C1CCC1=CCOC1=O (stereo unspecified)	inactive	
COC(=O)CC1(O)C(=O)Nc2ccccc21 (stereo unspecified)	inactive	
C[C@@H]1CC[C@]2(C)C(C[C@@H](O)[C@H](O)[C@]23CO3)[C@@]1(C)CCc1ccoc1 (stereo partly specified)	inactive	
CCOC(=O)c1ccc(N(C)c2csc(-c3ccccc3)n2)cc1	inactive	
C=CC1(C)C=C2C(O)CC3C(C)(C(=O)O)CCCC3(C)C2CC1 (stereo unspecified)	11.2 µM (active)	
O=c1c2cccnc2n(-c2cccc([N+](=O)[O-])c2)c(=O)n1Cc1ccncc1	inactive	

SMILES	Potency	activity change, negative = inhibition
COC1CC(=O)C23C(=O)NC(CC(C)C)C2C(C)C(C)=CC3/C=C(\C)CCC1O (stereo unspecified)	inactive	
NCc1c[nH]c(=S)n1C1CCc2c(F)cc(F)cc2C1 (stereo unspecified)	inactive	
Cc1cccc(-c2[nH]c(CNc3ccccc3F)nc2-c2ccc3ncnn3c2)n1	inactive	
C/C=C(\C)C(=O)O[C@@H](C)[C@H]1CC[C@]2(O)C3CCC4C[C@@H](OC5CC(OC)C(OC6CC(OC)C(OC7CC(OC)C(OC8OC(C)C(OC9OC(CO)C(O)C(O)C9O)C(OC)C8O)C(C)O7)C(C)O6)C(C)O5)CC[C@]4(C)C3[C@H](O)[C@@H](O)[C@]12C (stereo partly specified)		-1.05% [at 19.1 µM]
COCC(=O)N1CCc2cc(-c3csc(NC(=O)c4cc(OC)cc(OC)c4)n3)ccc21	inactive	
C=Cc1cc(O)cc2nc(-c3ccc(O)c(F)c3)oc12	35.5 µM (active)	
CC(=O)O[C@@H]1[C@H](O[C@@H]2OC[C@](O)(CO)[C@H]2O)[C@@H](O[C@@H]2O[C@@H](C)[C@H](O)[C@@H](O)[C@H]2O)[C@H](OC(=O)[C@]23CCC(C)(C)C[C@H]2C2=CCC4[C@@]5(C)C[C@H](O)[C@H](O[C@@H]6O[C@H](C(=O)O)[C@@H](O)[C@H](O)[C@H]6O)[C@@](C)(C(=O)O)C5CC[C@@]4(C)[C@]2(C)CC3)O[C@@H]1C (stereo partly specified)	inactive	
C=CCc1ccc(O[C@@H]2O[C@H](CO[C@@H]3O[C@@H](C)[C@H](O)[C@@H](O)[C@H]3O)[C@@H](O)[C@H](O)[C@H]2O)cc1	inactive	
COc1cc(C[C@H]2COC(=O)[C@@H]2Cc2ccc(O)c(OC)c2)ccc1O	35.5 µM (active)	
Cc1ccc2c(c1)C=Cc1cc(C)ccc1C2c1cn(Cc2ccc(C(=O)Nc3nn[nH]n3)o2)c(=O)[nH]c1=S	3.16 µM (active)	
Nc1nonc1C(=Nc1ccc(F)c(Cl)c1)NO	inactive	
COc1cc(C/C(=C/NC(C)=O)N(CC(=O)Cc2ccccc2)C(C)=O)cc2c1OCO2	inactive	
C/C=C(/C)C(=O)O[C@H]1C=C(C)C[C@H](OC(=O)c2ccc(O)cc2)C2[C@](O)(C(C)C)CC[C@@]21C (stereo partly specified)	inactive	
CC(=O)NC(C(=O)OC1CCC(C)(C)C2CC=C3C(=O)OCC3(O)C12C)C(C)C (stereo unspecified)	inactive	
O=C(c1ccc(NS(=O)(=O)c2cccc3cccnc23)cc1)N1CCN(CC2CC2)CC1	inactive	
